According to PubChem BioAssay:
The source made the active and inactive calls.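 Rule for the calls, unless noted: active = fluorescence slope after compound addition differing from the mean of all screened samples at 99.7% confidence, in either direction; inactive = the rest.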

Columns and labels:
[1] = inhibitors of TNFa-induced NFkB p65 translocation, primary screen, imaging, HUVEC, MLSMR starter and 10KST1 sets (AID 438;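 active = inhibition above 20% together with a positive visual image hit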;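 note: compound added about 3h40 before a 20 min TNFalpha stimulation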;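 for inhibition: signal is the nuclear over cytoplasmic p65 intensity ratio per well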); details: HUVEC TNFa-induced p65 nuclear translocation; cell count: measured here: nuclei count (cytotoxicity indicator), at 2.08 µM; inhibition: at 2 µM, stronger effect = higher value, 0% TNFa-plus-vehicle, 100% no-TNFa wells
[2] = inhibitors of mutant huntingtin aggregation, primary screen, imaging, exon1htt(103Q)mCFP cells, high-content imaging (AID 483;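 active = visual image review flags a hit and inhibition of aggregation exceeds 20%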;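 note: compound exposure lasted 3 days before fixation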;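 for nuclei count: percent of the per-plate median nuclei count of sample wells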); details: exon1htt(103Q)mCFP cell line, aggregate imaging, at 2 µM; inhibition of aggregation: stronger effect = higher value; nuclei count: measured here: cell count, toxicity
[3] = inhibitors of E-selectin induction by TNFa, primary screen, imaging, HUVEC, immunofluorescence, MLSMR starter and 10KST1 sets (AID 487;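 active = visually confirmed hit in the image check and inhibition above 20%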;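 for inhibition: signal is fraction of cell area covered by stained E-selectin grains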;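 for nuclei count: 100% = median nuclei count of all wells on the same plate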); details: HUVEC TNFalpha-induced E-selectin immunofluorescence imaging, at 2 µM; inhibition: stronger effect = higher value; nuclei count: measured here: cell number, toxicity
[4] = biological target: Voltage-gated potassium channel subunit beta-2 (Rattus norvegicus) (UniProt P62483); experiment: KvBeta enzyme negative modulators, primary screen, biochemical, NADPH fluorescence (AID 622;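 active = fluorescence slope higher than the sample average by over 3 SD, cut at about -0.22 in these data, passing the limit was not always enough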;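 note: slope of raw intensity against log time taken from 70 to 1610 s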); details: recombinant KvBeta, 4-cyanobenzaldehyde reduction, at 10 µM, stronger effect = higher value
Sequence of Voltage-gated potassium channel subunit beta-2 (Rattus norvegicus) (P62483 whole entry, looked up): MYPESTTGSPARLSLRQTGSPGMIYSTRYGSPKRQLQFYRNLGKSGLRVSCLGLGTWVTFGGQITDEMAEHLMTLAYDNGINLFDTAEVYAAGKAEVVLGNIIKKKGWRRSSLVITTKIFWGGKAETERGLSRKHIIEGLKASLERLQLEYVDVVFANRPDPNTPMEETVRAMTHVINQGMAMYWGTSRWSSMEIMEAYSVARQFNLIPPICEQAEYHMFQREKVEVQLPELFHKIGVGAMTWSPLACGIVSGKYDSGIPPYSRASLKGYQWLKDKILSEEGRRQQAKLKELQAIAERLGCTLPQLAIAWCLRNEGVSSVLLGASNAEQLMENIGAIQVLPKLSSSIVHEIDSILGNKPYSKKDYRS

[5] = biological target: Voltage-gated potassium channel subunit beta-2 (Rattus norvegicus) (UniProt P62483); experiment: KvBeta positive modulators, primary screen, biochemical, NADPH fluorescence (AID 623;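 active = NADPH fluorescence slope more negative than the mean of all samples by about 3 SD, 99.7% confidence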;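 note: fluorescence intensity change per second fitted from 20 to 320 s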); details: Recombinant KvBeta, NADPH fluorescence decrease slope, 10 min; at 10 µM; stronger effect = lower value
[6] = biological target: Alpha-2C adrenergic receptor (Homo sapiens) (UniProt P18825); experiment: modulators of alpha2C/GIRK thallium flux, primary screen, cell-based, HEK293 alpha2C/GIRK1/2 (AID 624); details: thallium flux BTC fluorescence, at 10 µM, actives lie on both sides;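 note: slope of fluorescence ratio to pre-addition baseline per second over 15 to 24 s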
Sequence of Alpha-2C adrenergic receptor (Homo sapiens) (P18825 whole entry, looked up): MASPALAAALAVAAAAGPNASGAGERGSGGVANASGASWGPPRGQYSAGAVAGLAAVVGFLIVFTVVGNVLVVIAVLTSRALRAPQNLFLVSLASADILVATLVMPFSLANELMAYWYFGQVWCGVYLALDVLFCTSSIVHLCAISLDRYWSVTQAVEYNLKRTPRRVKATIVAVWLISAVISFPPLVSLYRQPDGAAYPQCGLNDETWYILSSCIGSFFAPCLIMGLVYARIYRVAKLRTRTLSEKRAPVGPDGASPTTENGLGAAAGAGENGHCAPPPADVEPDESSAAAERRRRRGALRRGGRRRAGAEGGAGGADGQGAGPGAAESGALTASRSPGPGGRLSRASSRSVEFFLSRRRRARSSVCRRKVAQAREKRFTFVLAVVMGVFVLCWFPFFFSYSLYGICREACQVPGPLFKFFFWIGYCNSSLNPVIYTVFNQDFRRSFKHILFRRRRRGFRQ

[7] = inhibitors of Sendai virus-induced IRF3 signaling, primary screen, TLR/RLR signaling modifier project, cell-based, Sendai virus stimulus, luciferase, 10K MLSCN set (AID 602276;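 active = inhibition at or above 50% at 10 µM; inactive = inhibition below 50%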;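 note: firefly luciferase from ISG56 promoter only with Renilla not read in this screen; 0% = Sendai virus plus DMSO and 100% = medium plus DMSO without virus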); details: HEK293 RL24 IRF3 luciferase reporter, at 10 µM, stronger effect = higher value
[8] = inhibitors of poly I:C-induced TLR3 signaling, primary screen, cell-based, poly I:C stimulus, luciferase, 10K MLSCN set (AID 602277;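 active = inhibition of the reporter signal at or above 50%; inactive = inhibition below 50%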); details: HEK293-TLR3 RL24 IRF3 luciferase reporter, at 10 µM, stronger effect = higher value

SMILES	cell count [1]	inhibition [1]	inhibition of aggregation [2]	nuclei count [2] [%]	inhibition [3]	nuclei count [3] [%]	fluorescence slope [4]	NADPH fluorescence slope [5]	slope [6]	inhibition [7]	inhibition [8]
CC1CN(c2nc(-c3ccccc3)nc3ccccc23)CC(C)O1 (stereo not drawn)	407	-6% (inactive)	-1.5% (inactive)	99.3	-29.4% (inactive)	114	-0.333 (inactive)	-5.3e-05 (inactive)	0.00612 (inactive)	12% (inactive)	22% (inactive)
O=C(CSCc1cccs1)N1CCCC1	228	3.9% (inactive)	-13.9% (inactive)	95	18.9% (inactive)	87.8	-0.528 (inactive)	-1.2e-05 (inactive)	0.00575 (inactive)	-30.1% (inactive)	-81.3% (inactive)
O=C(NCc1ccc(F)cc1)C1CCN(C(=O)NCc2ccccc2)CC1	643	-3.5% (inactive)	2.3% (inactive)	110	-18.5% (inactive)	106	-0.448 (inactive)	-4.9e-05 (inactive)	0.00381 (inactive)	5.76% (inactive)	32.5% (inactive)
OC(CNCC1COc2ccccc2O1)COCc1cccs1 (stereo not drawn)	615	0.8% (inactive)	-9.6% (inactive)	105	-133% (inactive)	131	-0.568 (inactive)	6.2e-06 (inactive)	0.00544 (inactive)	-3.3% (inactive)	2.31% (inactive)
CCCN1CCN(CCCNC(=O)C2CCCN(c3nc4ccc(OCC)cc4s3)C2)CC1 (stereo not drawn)	513	-14% (inactive)	23.6% (inactive)	121	-18.5% (inactive)	119	-0.398 (inactive)	-4.5e-05 (inactive)	0.00402 (inactive)	-9.58% (inactive)	-10.2% (inactive)
O=C(C1CCN(c2nnnn2-c2ccccc2)CC1)N1CCN(c2ccccc2)CC1	618	-33.7% (inactive)	-1.1% (inactive)	98.3	-35.9% (inactive)	112	-0.602 (inactive)	-5.4e-05 (inactive)	0.00667 (inactive)	8.57% (inactive)	22.4% (inactive)
O=C(Nc1ccc2nc(-c3cccs3)[nH]c2c1)c1ccco1	334	-0.7% (inactive)	23% (inactive)	78.8	-132% (inactive)	119	-0.429 (inactive)	-7.7e-05 (inactive)	0.00445 (inactive)	-35.6% (inactive)	-87.4% (inactive)
Cc1ccsc1C(C(=O)NC1CCCCC1)N(C(=O)Cc1cccs1)C1CC1 (stereo not drawn)	500	0% (inactive)	16.1% (inactive)	86.8	-62.9% (inactive)	94.1	-0.35 (inactive)	-4.8e-05 (inactive)	0.00468 (inactive)	15.2% (inactive)	36% (inactive)
CCOC(=O)c1ccc(COC(=O)c2cc3ccccc3oc2=O)o1	607	-1.2% (inactive)	1.7% (inactive)	101	-39.1% (inactive)	96.9	-0.48 (inactive)	1.6e-06 (inactive)	0.00426 (inactive)	-6.72% (inactive)	-32.7% (inactive)
COc1cc2c(N3CCOCC3)cc(O)c(CC(=O)Nc3ccccc3)c2cc1OC	217	2.5% (inactive)	0.7% (inactive)	107	-63.7% (inactive)	101	-0.344 (inactive)	-3.7e-06 (inactive)	0.00641 (inactive)	-3.63% (inactive)	7.05% (inactive)
COc1ccc(OC)c(NC(=O)C2C3CC4OC(=O)C2C4C3)c1 (stereo not drawn)	318	-5.7% (inactive)	6.4% (inactive)	117	-119% (inactive)	114	-0.322 (inactive)	-5.4e-05 (inactive)	0.0056 (inactive)	13.4% (inactive)	18.6% (inactive)
CCOC(=O)NC1(NCc2ccccc2)Oc2ccccc2O1	606	-12.3% (inactive)	9.6% (inactive)	95	-140% (inactive)	129	-0.509 (inactive)	9e-05 (inactive)	0.00513 (inactive)	-5.13% (inactive)	-21.2% (inactive)
O=C(NCc1ccccn1)c1cccs1	254	12.5% (inactive)	2.9% (inactive)	91.4	-1.8% (inactive)	95.7	-0.479 (inactive)	-5.3e-05 (inactive)	0.00519 (inactive)	-4.29% (inactive)	5.52% (inactive)
Cc1ccc(-c2nc3ncccc3o2)cc1NC(=O)c1ccco1	317	0.6% (inactive)	-1.4% (inactive)	102	-107% (inactive)	102	-0.429 (inactive)	2.8e-06 (inactive)	0.00563 (inactive)	-1.98% (inactive)	14.6% (inactive)
CCCCN(C)C(=O)CS(=O)(=O)Cc1nc(-c2cccc(OC)c2)oc1C	737	1.1% (inactive)	13.9% (inactive)	98.3	-26.7% (inactive)	115	-0.518 (inactive)	-3.7e-05 (inactive)	0.00718 (inactive)	16.1% (inactive)	16.3% (inactive)
Cc1ccc2cc(C(c3nnnn3CC3CCCO3)N3CCCC4(CCCCC4)C3)c(=O)[nH]c2c1 (stereo not drawn)	715	0.8% (inactive)	23.8% (inactive)	106	-34% (inactive)	112	-0.618 (inactive)	-3.7e-05 (inactive)	0.00614 (inactive)	10.5% (inactive)	16.9% (inactive)
O=C(C1CCN(C2CC(=O)N(c3ccc(F)cc3)C2=O)CC1)N1CCOCC1 (stereo not drawn)	326	6.1% (inactive)	19.1% (inactive)	79.5	12.7% (inactive)	75.9	-0.512 (inactive)	-2.5e-05 (inactive)	0.00647 (inactive)	7.33% (inactive)	13% (inactive)
Cn1c(=O)c2nc(Cl)n(Cc3ccc(Cl)cc3Cl)c2n(C)c1=O	719	-22.4% (inactive)	11.5% (inactive)	89.6	-7.8% (inactive)	110	-0.514 (inactive)	-4.5e-05 (inactive)	0.00452 (inactive)	21.4% (inactive)	23.2% (inactive)
Cc1ccc(-n2c(=O)c(C#N)cc3c(=O)n4ccccc4nc32)cc1	338	3.6% (inactive)	-21.9% (inactive)	99.9	-31% (inactive)	102	-0.232 (inactive)	9.6e-06 (inactive)	0.00607 (inactive)	5.28% (inactive)	26.9% (inactive)
CC1CN=C(N(C(=O)Nc2ccccc2)c2ccc(S(=O)(=O)N3CCOCC3)cc2)S1 (stereo not drawn)	476	-4.8% (inactive)	11.9% (inactive)	95.4	-38.9% (inactive)	112	-0.356 (inactive)	-5.2e-05 (inactive)	0.00838 (inactive)	3.57% (inactive)	6.41% (inactive)
CC(=O)N(C(C)=O)c1c(C#N)c(C)n(-c2ccccc2)c1C(=O)c1ccccc1	430	8.5% (inactive)	4.6% (inactive)	102	24.1% (inactive)	110	-0.503 (inactive)	-3.8e-05 (inactive)	0.00413 (inactive)	27% (inactive)	26.6% (inactive)
COc1cccc(-c2nc3n(n2)C(c2ccccc2Cl)C(C(N)=O)=C(C)N3)c1 (stereo not drawn)	595	-0.8% (inactive)	-7.2% (inactive)	114	-26.6% (inactive)	103	-0.393 (inactive)	1.7e-05 (inactive)	0.00613 (inactive)	12.1% (inactive)	38.1% (inactive)
CN(CC(=O)O)S(=O)(=O)c1cc(Cl)ccc1Cl	416	3.5% (inactive)	-0.4% (inactive)	111	-8.7% (inactive)	101	-0.437 (inactive)	-5e-05 (inactive)	0.0044 (inactive)	-11.4% (inactive)	-16.7% (inactive)
O=C(O)CCn1[nH]c(=O)ccc1=O	172	6.8% (inactive)	37% (active)	67.3	-3% (inactive)	84.3	-0.562 (inactive)	1.7e-06 (inactive)	0.0053 (inactive)	21.4% (inactive)	18% (inactive)
CCOC(=O)c1ccc(S(=O)(=O)NC2CCCCCCC2)n1C	583	-1% (inactive)	3% (inactive)	95.7	-42.2% (inactive)	123	-0.614 (inactive)	5e-06 (inactive)	0.00591 (inactive)	17.3% (inactive)	23.7% (inactive)
Cc1ccc(-n2nnnc2SCC(=O)c2cc(C)n(-c3cc(C)on3)c2C)cc1	844	-12.4% (inactive)	-7.8% (inactive)	101	-36.4% (inactive)	106	-0.595 (inactive)	8.7e-07 (inactive)	0.00585 (inactive)	12.6% (inactive)	18.7% (inactive)
COc1ccc(CN2C(=O)[C@@H]3C(c4ccc(F)cc4)=NO[C@@H]3C2=O)cc1	338	-10.5% (inactive)	-8.2% (inactive)	87.7	-34.5% (inactive)	113	-0.302 (inactive)	-5.3e-05 (inactive)	0.00504 (inactive)	13.4% (inactive)	23.3% (inactive)
N#Cc1ccc(-c2csc(NC(=O)C3CC3)n2)cc1	718	-9.6% (inactive)	33.4% (inactive)	93.9	-25.2% (inactive)	116	-0.502 (inactive)	-1.9e-05 (inactive)	0.00647 (inactive)	-27.3% (inactive)	-86% (inactive)
